Screening data: PubChem BioAssay, National Center for Advancing Translational Sciences (NCATS)
TbPYK inhibitor: blocks Trypanosoma brucei pyruvate kinase. 410,000 compounds, 0.12% hits. Q57TT1. AID 624173. Potency, µM (doses to about 76.8 µM), for inactives: at the top dose activity, negative = inhibition, usual class: inhibitors. TbPYK enzyme, Kinase-Glo Plus ATP luminescence, 45 min; further: nearly all actives have a fitted effect of over 50% in size
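Screened from lowest to highest concentration, compounds were pinned into TbPYK/substrate mixtures, and ADP (130 uM final) was added. Plates sat at room temperature for 45 min prior to Kinase-Glo Plus detection by luminescence.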
RE007 growth inh: less growth of the S. pombe RE007 Vpr strain; 360,000 compounds, 0.21% hits; S. pombe RE007 Vpr strain, BacTiter-Glo ATP luminescence, 24 h; Potency, µM (titrated, usually from 92.2 µM), inactives show at the highest dose activity change, negative = less growth, actives largely listed as inhibitors; active means well fitted falling curve with a large enough effect; inconclusive means small, poorly fitted or top-dose-only effect; inactive means no such curve, though single readings can be large or run the other way; further: nearly all actives have a fitted effect of over 50% in size
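Fission yeast RE007 carrying one integrated HIV-1 vpr copy, seeded at OD 0.01 in PMG+AL medium with 23 nL pinned compound. Grown 24 h at 30 degrees; viability read by BacTiter-Glo luminescence after 5 min.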
Sm TGR inh: S. mansoni TGR enzyme inhibition; Q962Y6; purified TGR, DTNB reduction, TNB absorbance 405 nm; Potency, µM (doses to about 114 µM), for inactives: at the top dose activity change, negative = inhibition, actives largely listed as inhibitors; 360,000 compounds, 3% hits; further: nearly all actives have a fitted effect of over 60% in size
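Kinetic colorimetric format: TGR-catalysed, NADPH-driven DTNB reduction monitored via TNB absorbance. Enzyme dispensed at 20 nM; compound exposure 15 min at room temperature before reaction start.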
AMA1 RON2 block: AMA1-RON2 (P. falciparum) interaction inhibition | AlphaScreen AMA1-biotinylated RON2 peptide binding | Potency, µM (series often up to 58.2 µM), inactives show at the top dose activity change, negative = inhibition, usual class: inhibitors | 360,000 compounds, 0.2% hits | AID 720542;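 further: 0% = vehicle wells and -100% = peptide control; nearly all actives have a fitted effect of over 45% in size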
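AMA1 (3D7) with his tag at 25 nM final met compounds first, then biotinylated RON2 peptide at 25 nM; detection used donor plus acceptor beads, 10 µg/mL apiece, read by AlphaScreen after 30 min at room temperature.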
LmPK inh: blocks Leishmania mexicana pyruvate kinase activity. Q27686. 290,000 compounds, 0.37% hits. purified LmPK, Kinase-Glo ATP luminescence, 1 h. Potency, µM (top dose mostly 57.5 µM), without a hit: top-dose activity change, negative = inhibition, usual class: inhibitors
Target sequence (Q27686 whole entry, looked up): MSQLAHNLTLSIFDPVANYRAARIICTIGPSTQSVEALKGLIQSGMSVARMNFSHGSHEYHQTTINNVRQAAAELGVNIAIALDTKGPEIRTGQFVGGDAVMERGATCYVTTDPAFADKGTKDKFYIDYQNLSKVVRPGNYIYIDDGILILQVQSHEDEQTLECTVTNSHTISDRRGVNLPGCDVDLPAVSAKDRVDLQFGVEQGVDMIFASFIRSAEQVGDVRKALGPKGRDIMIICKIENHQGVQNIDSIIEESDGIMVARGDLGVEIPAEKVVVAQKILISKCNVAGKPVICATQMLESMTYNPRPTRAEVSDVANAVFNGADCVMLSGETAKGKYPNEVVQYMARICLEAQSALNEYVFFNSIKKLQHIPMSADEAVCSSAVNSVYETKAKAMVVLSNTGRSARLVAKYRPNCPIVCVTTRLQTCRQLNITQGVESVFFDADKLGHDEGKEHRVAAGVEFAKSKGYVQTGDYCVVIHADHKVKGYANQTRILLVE
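Purified LmPK (0.1 nM) with 0.5 mM PEP and 0.1 mM ADP in imidazole buffer pH 7.2 with MgCl2/KCl, 1 h at room temperature. ATP formed was read by luciferase luminescence and normalized to no-enzyme and uninhibited controls.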
* marks the source's active call; other numbers are inactive results; ? = inconclusive; . = not tested or not shown; [ ] = another dose, or the depositor's remark. Shown are actives, neighbours in structure and some others; about 3.2% of the full set was active somewhere. Unless noted, the call rests on the fitted dose curve; in most records, active means well fitted curve in the direction sought with a large enough effect; inconclusive means small, poorly fitted or top-dose-only effect, or another doubt; inactive means no such curve, though single readings can be large; an effect the other way counts as inactive or inconclusive. Unless noted, on the % scale 0 is the no-effect control and ±100 the full control effect; potency means the concentration at half of the fitted maximal effect.

SMILES	TbPYK inhibitor	RE007 growth inh	Sm TGR inh	AMA1 RON2 block	LmPK inh
Cc1nc([N+](=O)[O-])cn1-c1ccc([N+](=O)[O-])cc1	1.3%	.	.	.	.
S=C(NCc1ccco1)Nc1ccc(Br)cc1Cl	-0.6%	2.2%	?	40.7%	-0.4%
CCCC(=O)C1=C(c2cccc(OC)c2)N(C(=O)CCC)n2c(C)nnc2S1	-8.9%	.	3.2%	.	.
O=C(CC1C(=O)NCCN1Cc1ccc(Cl)c(F)c1)NCC1CCOCC1 (stereo not drawn)	-3.1%	3.5%	39.8µM*	13.0%	-1.7%
Cc1ccnc(N2C(=O)c3cccc4c([N+](=O)[O-])ccc(c34)C2=O)c1	0.3%	?	-20.6%	1.5%	0.6%
Cc1ccc(N2C(=O)C3C4C=CC(CNC(=S)Nc5cccc(Cl)c5)(O4)C3C2=O)cc1 (stereo not drawn)	-4.2%	10µM*	3.98µM*	-0.3%	1.9%
C=C1CN(Cc2ccccc2)S(=O)(=O)c2ccccc21	-21.7%	5.0%	17.8µM*	11.4%	?
CCOc1ccc(NC(=O)CN(C)C(=O)C2CC(=O)N(Cc3ccco3)C2)cc1OCC (stereo not drawn)	0.0%	3.7%	44.7µM*	-7.5%	.
O=C(/C=C/c1ccco1)N(Cc1ccccc1F)C1CCS(=O)(=O)C1 (stereo not drawn)	-5.5%	0.4%	10µM*	-5.7%	-0.4%
Cc1cccc(OCc2n[nH]c(=S)o2)c1C	?	-15.3%	.	3.5%	1.6%
CCCCc1nc2c(c3c1C[C@H](C)OC3)CN(S(=O)(=O)c1ccc(NC(C)=O)cc1)CC2	.	.	.	.	-1.5%[11.5 µM]
COc1ccc(-n2nc3ccc(NC(=O)c4ccc(-c5cc(Cl)ccc5Cl)o4)cc3n2)cc1	0.0%	.	-25.1%	.	.
O=c1cc(CO)oc(C(Nc2ccccn2)c2cccc(F)c2)c1O (stereo not drawn)	-5.0%	0.9%	2.82µM*	0.9%	-4.3%
CCc1ccccc1N(C)C(=O)c1cc2c(=O)oc3ccccc3c2s1	-1.2%	.	9.5%	.	.
CCN(C(=O)c1nn(-c2ccc(OC)c(Cl)c2)c(=O)c2c1c1ccccc1n2C)c1cccc(C(F)(F)F)c1	-9.7%	.	-6.8%	.	.
Cc1csc(N/N=C/c2ccc(O)c([N+](=O)[O-])c2)n1	-17.0%	9.4%	10µM*	-19.6%	?
O=C(Nc1ccc2oc(=O)ccc2c1)c1ccc(-c2cccc(Cl)c2)o1	4.6%	8.9%	22.4µM*	-3.6%	-0.1%
CCC1CCCCN1CC(=O)c1c(C)[nH]c2ccc(OC)cc12 (stereo not drawn)	-1.1%	-23.8%	?	0.4%	1.8%
CCOC(=O)c1sc2ncn(CC(=O)Nc3ccc(OC)c(Cl)c3)c(=O)c2c1C	2.5%	.	-0.8%	.	.
O=C(/C=C/c1ccco1)Nc1ccc(S(=O)(=O)N2CCOCC2)cc1	-8.6%	9.1%	?	-1.9%	2.1%
c1ccc(-c2nnc(NC3=NCCC3)o2)cc1	-11.0%	-19.0%	.	78.8%	20µM*
Cc1ccc(CNC(=O)C2CCCN(C(=O)Nc3ccc(F)cc3)C2)cc1 (stereo not drawn)	-1.3%	3.7%	1.0%	5.0%	1.2%
O=C1NC(=O)N(Cc2ccc(F)cc2)C(=O)/C1=C\c1ccc([N+](=O)[O-])s1	?	?	2.24µM*	-26.8%	-5.8%
CCOC(=O)c1cc(CNC(=O)c2c(C)oc3c2CCCC3)c(C)o1	-7.7%	18.5%	22.4µM*	0.4%	2.9%
CCOc1ccc(CNC(=O)CSc2c3c(nc4cc(Cl)ccc24)CCCC3)cc1	0.3%	.	18.8%	.	.
SMILES	TbPYK inhibitor	RE007 growth inh	Sm TGR inh	AMA1 RON2 block	LmPK inh
Cc1ccc(-c2cc(C(=O)OCC(=O)N(C)C3CCS(=O)(=O)C3)c3ccccc3n2)o1 (stereo not drawn)	-29.3%	6.5%	14.1µM*	3.7%	?
Cc1ccc(-c2ccc(C(=O)NCCCNC(=O)c3cnccn3)o2)cc1Cl	2.2%	-4.5%	31.6µM*	10.4%	-0.8%
COc1ccc(-c2nn3c(-c4ccco4)nnc3s2)cc1OC	-3.2%	-11.5%	?	-15.0%	-0.4%
O=C(Oc1cccnc1)c1ccc(Cl)c(Cl)c1	-4.3%	31.6µM*	-11.6%	41.9%	3.4%
Cc1cnc(CNC(=O)CC2C(=O)NCCN2Cc2ccccc2F)cn1 (stereo not drawn)	1.0%	-9.3%	-24.0%	98.1%	-15.3%
COc1ccc(/C=C/C(=O)c2ccc([N+](=O)[O-])o2)cc1OC	-3.5%	0.0%	6.31µM*	-5.5%	.
